Screening results as filed in PubChem BioAssay.
AMA1 RON2 block: disrupts binding of P. falciparum AMA1 to RON2. AlphaScreen AMA1-biotinylated RON2 peptide binding. Potency, µM (top dose mostly 58.2 µM), usual class: inhibitors. actives 0.2% (n = 360,000). AID 720542; active = well fitted inhibition curve with a large enough effect; inconclusive = small, poorly fitted or top-dose-only effect; inactive = no such curve, though single readings can be large or run the other way; also: nearly all actives have a fitted effect of over 45% in size
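AMA1 (3D7) with his tag at 25 nM final met compounds first, then biotinylated RON2 peptide at 25 nM; detection used donor plus acceptor beads, 10 µg/mL apiece, read by AlphaScreen after 30 min at room temperature.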
Shiga toxin inh: inhibitors of Shiga toxin in Vero cells; actives 9.2% (n = 290,000); Vero cells, Shiga toxin protein synthesis inhibition reporter; AID 2315; inhibition, % at 38.7 µM; in the data active = inhibition mostly above about 28%, no sharp cut-off; inactive = mostly below about 43%
LASV entry inh: blocks Lassa virus binding to or entry into cells | Lassa virus pseudotype entry inhibition, cell reporter | Potency, µM (titrated, usually from 37.9 µM), actives largely listed as inhibitors | actives 1.2% (n = 300,000); calls by dose curve; tested in HEK293 cells; also: nearly all actives have a fitted effect of over 50% in size
MARV entry inh: blocks Marburg virus binding to or entry into cells; Marburg virus pseudotyped entry inhibition, cell reporter; Potency, µM (series often up to 37.8 µM), hits mostly inhibitors; actives 1.8% (n = 300,000); AID 540276; calls by dose curve; tested in HEK293 cells
CHX counter: affects cycloheximide protein synthesis inhibition readout, counter-screen | max response, % | cell reporter, cycloheximide protein synthesis inhibition counterscreen | actives 12% (n = 300,000) | AID 2314; in the data active = max response mostly above about 13%, no sharp cut-off; inactive = mostly below about 14%; also: read at 38.3 µM for the half of the compounds with a filed dose
Numbers stand for hits; . = inactive; ? = inconclusive; / = no result shown; + = active, no number. The full list was thinned out, with hits kept by preference.

SMILES	AMA1 RON2 block	Shiga toxin inh	LASV entry inh	MARV entry inh	CHX counter
O=C(O)CSc1nc2ccccc2c(=O)[nH]1	.	.	.	.	.
Cc1nc2n(c(=O)c1CCN1CCC(c3noc4cc(F)ccc34)CC1)CCCC2	.	.	/	11µM	.
Cc1noc(NC(=O)c2cccc(C(F)(F)F)c2)c1Cl	.	.	.	.	.
CC1(C)Cc2ccccc2-c2nnc(SCc3ccccc3)n21	.	.	.	.	11
Cc1cccc(C(=O)OCc2cnc(Cl)s2)c1	.	.	.	.	11.0
O=C(CN1CCN(c2ccccn2)CC1)Nc1cccc(F)c1	.	.	/	/	.
c1ccc(Nc2nc(CSc3ncn[nH]3)cs2)cc1	.	68	.	.	43
COCCCNC(=S)NC(=O)c1ccc(C)cc1	.	123	?	?	78
Cc1ccccc1C(=O)NC(=S)Nc1ncccn1	.	.	.	?	18.4
Fc1ccccc1CSc1ncn[nH]1	.	.	.	?	.
COc1cc(-c2cc(=O)c3c(O)cc(O)cc3o2)ccc1O	.	39	/	/	37
COc1ccc(C(C)=O)cc1CC(C(=O)c1ccc(C)cc1)N(C)C (stereo not given)	.	.	/	.	.
NC(=S)N/N=C/c1c[nH]c2ccccc12	.	.	/	/	.
NC(=O)c1ccccc1NC(=O)/C=C/c1ccccc1	.	63	.	?	34
Cc1cccc(C(=O)Nc2ccccc2C(=O)NCc2ccco2)c1	.	.	.	.	.
COc1ccc(C=CNC(=O)Cc2ccc(OC)c(OC)c2)cc1	/	/	/	.	/
Cc1cc(C)c(NC(=O)COCc2cc(-c3cccs3)on2)c(C)c1	/	/	.	/	/
CC(=O)c1cccc(NC(=O)CSc2nc(=O)n(CCN3CCOCC3)c3c2CCCC3)c1	.	/	.	.	/
O=C(CSc1cccc[n+]1[O-])c1cc2ccccc2o1	.	140	?	.	131
O=C(C[C@H]1CC[C@@H](NS(=O)(=O)c2ccccc2)[C@@H](CO)O1)NCc1ccc(Cl)c(Cl)c1	.	/	/	/	/
COc1ccc(-c2[nH]ncc2/C=C(/C#N)C(=O)NC2CCCCCC2)cc1	.	.	?	10µM	.
CCn1cc(C(=O)Nc2ccc(C)c([N+](=O)[O-])c2)cn1	.	+	.	.	.
C[C@@H]1CCC(=O)N(CC[C@H](Sc2ccccc2)c2ccccc2)CC1	.	.	/	/	10.5
Cc1ccc(OC(=O)c2ccc(S(=O)(=O)N(C)C)cc2)c(-n2nc3ccccc3n2)c1	.	81	.	.	34
COc1ccc2nc(NC(=O)c3ccccc3[N+](=O)[O-])sc2c1	.	71.1	/	/	39.7
SMILES	AMA1 RON2 block	Shiga toxin inh	LASV entry inh	MARV entry inh	CHX counter
CSc1nc(SCC(=O)NC(c2ccccc2)c2ccccc2)c2c3c(sc2n1)CN(C)CC3	?	.	?	9.2µM	.
O=C(NCCc1ccc(F)cc1)c1ccc(NS(=O)(=O)c2ccc3[nH]c(=O)[nH]c3c2)cc1	.	/	.	.	/
CCCCOc1ccc(N(CC(=O)NC2CCCC2)C(=O)CCC(=O)Nc2ccccn2)cc1	.	.	.	?	.
COC(=O)c1ccc(NC(=O)c2cc(S(=O)(=O)N3CCOCC3)cn2C)cc1	/	/	.	/	/
O=C(Nc1ccc(-c2nc3ccccc3s2)cc1)c1cc(-n2cnnc2)ccc1Cl	.	.	?	?	27.0
COc1ccc(NC(=S)c2ccncc2)cc1	.	.	.	.	.
Cc1ccc(C(=O)CSc2nnc(-c3ccc4[nH]c(C)c(C)c4c3)o2)cc1C	.	.	.	.	.
CCc1nc2ccc(C(=O)N3CCN(S(=O)(=O)CC)CC3)cn2c1N(CC)Cc1cccc(Br)c1	.	/	/	/	/
Cc1cccc(C(=O)N/N=C/c2ccncc2)c1	.	.	.	.	14.0
COc1cccc(N2CCN(C3C4CC5CC(C4)CC3C5)CC2)c1 (stereo not given)	.	.	.	.	22
O=c1cc(-c2c(F)c(F)c(F)c(F)c2F)oc2c(F)c(F)c(F)c(F)c12	/	.	/	.	.
CCOC(=O)c1sc(N=NC2=C(O)CCCC2=O)c(C(=O)OCC)c1C	?	.	.	.	17.6
O=c1cc(O)n(Cc2ccc(F)cc2)c(=O)[nH]1	.	.	/	/	.
Cc1oc2ccc(O)cc2c1C(=O)c1ccc(Br)cc1	.	/	?	.	/
O=c1oc(-c2ccccc2)c(-c2ccccc2)c2ccccc12	.	/	?	?	/
CC(=O)c1ccc(NC(=O)c2cc(C)no2)cc1	.	.	.	?	.
Cc1cc(C)nc(NC(=O)NC(=O)c2ccccc2)n1	.	.	?	.	.
C/C(=N/NC(=O)c1ccccc1)c1ccc(NC(=O)C(F)(F)F)cc1	.	135	.	.	43
CCOc1ccc(OCC)c(NC(=O)c2cnn(-c3ccc(F)cc3)c2-n2cccc2)c1	/	/	.	/	/
COc1ccc(S(=O)(=O)CCC(=O)Nc2cccc(OC)c2)cc1	/	.	/	/	.
Cc1cc(N/N=C/c2c[nH]c3ccccc23)c2ccccc2n1	.	.	.	?	.
CC(C)(C)OC(=O)C(Cc1ccc(OC(C)(C)C)cc1)NC(=O)CNC(=O)OCc1ccccc1 (stereo not given)	.	.	?	?	.
CCN1C(=O)[C@H]2[C@@H](c3ccc(C)cc3)N3C(=O)N(c4ccccc4)C(=O)[C@@]3(CC)[C@H]2C1=O	.	.	/	/	15
CCOC(=O)c1ccc(NC(=O)N2CCOCC2)cc1	.	98	?	.	.
COc1cc2c(c(OC)c1OC)-c1c(cc3c(c1OC)OCO3)CC(C)C(C)(O)C2OC(=O)c1ccccc1 (stereo not given)	/	.	/	/	.
SMILES	AMA1 RON2 block	Shiga toxin inh	LASV entry inh	MARV entry inh	CHX counter
CCOc1ccc(NC(=O)c2nnn(CC(=O)Nc3ccccc3OC)c2N)cc1	.	.	.	.	19
COc1ccccc1N1C(=O)c2ccc(C(=O)Nc3ccc(C(=O)O)cc3)cc2C1=O	.	.	.	.	.
CCC(=O)c1ccc(N2CCN(C(=O)c3cccs3)CC2)c(F)c1	.	.	/	/	21.3
CC1Oc2ccccc2N(CC(=O)N2CCCCC2)C1=O (stereo not given)	.	.	.	.	.
Cc1ccccc1C(=O)NC(=S)NCCC1=CCCCC1	.	.	.	.	.
O=C(O)c1cc(NCc2cc(O)ccc2O)ccc1O	/	.	/	/	.
O=C(NCc1ccc(F)cc1)c1cnc(N2CCOCC2)c2ccccc12	/	/	.	/	/
CCc1ccc(-c2cc(C(=O)N/N=C/c3ccccn3)[nH]n2)cc1	.	.	/	.	.
COc1ccc(NC(=O)C[C@H]2C(=O)N(Cc3ccccc3)C[C@@H]2Cc2ccccc2)cc1	.	/	?	/	/
